# ERb SRC1 inh: blocks coactivator binding to human estrogen receptor beta; AID 633; 86,000 tested, 1.3% active; inhibition, % at 25.6 µM; TR-FRET ER-beta LBD / SRC1-Cy5 peptide binding; receptor agonist-loaded with 1 µM estradiol; Q92731;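 active = compounds whose percent inhibition of the receptor-coactivator binding signal exceeds about 50% in the single-dose screen, limit read from the data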;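 also: 0% = receptor plus peptide wells without compound and 100% = peptide-only wells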
# HePTP inhibitor: human HePTP phosphatase inhibition. P35236. recombinant HePTP phosphatase activity, OD absorbance. inhibition, % at 20 µM. 110,000 tested, 0.64% active; in the data active = inhibition above about 50%;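 also: plate controls were vehicle for no effect and reference inhibitor for full effect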
# Target sequence (P35236 whole entry, looked up): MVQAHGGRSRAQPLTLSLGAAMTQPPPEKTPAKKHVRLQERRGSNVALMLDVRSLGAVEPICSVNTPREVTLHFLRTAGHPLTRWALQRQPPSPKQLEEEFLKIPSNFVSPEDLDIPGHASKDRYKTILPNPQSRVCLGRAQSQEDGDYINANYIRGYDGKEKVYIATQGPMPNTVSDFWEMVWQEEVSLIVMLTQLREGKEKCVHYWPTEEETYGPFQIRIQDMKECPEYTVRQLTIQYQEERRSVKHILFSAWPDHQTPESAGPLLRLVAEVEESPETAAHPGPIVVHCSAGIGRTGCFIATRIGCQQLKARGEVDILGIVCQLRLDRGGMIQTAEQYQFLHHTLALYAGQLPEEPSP
# Candida biofilm: kills Candida albicans biofilms; C. albicans biofilm + clotrimazole, Alamar Blue; inhibition, % at 6 µM; 85,000 tested, 0.14% active;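 active = inhibition above 20%; inactive = inhibition below 20%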;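 also: preformed 24 hr biofilms exposed to compound for 48 hr; 0% = biofilm without compound and 100% = blank killed by clotrimazole plus chlorhexidine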
# ERa coact inh: ER-alpha (human) coactivator binding inhibition; 86,000 tested, 1.7% active; P03372; inhibition, % at 25.6 µM; TR-FRET ER-alpha LBD / SRC-1 peptide, estradiol-bound; in the data active = inhibition above about 50%;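 also: 0% = receptor plus peptide control and 100% = peptide only without receptor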
# ERa coact pot: enhances coactivator binding to human estrogen receptor alpha; AID 639; 86,000 tested, 1.3% active; TR-FRET ERalpha-LBD/SRC-Cy5 coactivator binding, 2 h; 100 = basal binding, no effect; coactivator binding (% of control), % at 25.6 µM; P03372; in the data active = activity above about 200%;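 also: binding measured in presence of low estradiol as agonist stimulus; 0% = peptide alone without receptor and 100% = receptor with peptide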
# Smad3 FoxH1 inh: blocks human Smad3 binding to FoxH1 peptide; 88,000 tested, 0.29% active; inhibition, % at 25 µM; TR-FRET Smad3/Dy647-FoxH1 peptide binding, europium anti-His;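 active = compounds that reduce the energy-transfer binding signal between the protein and its labelled peptide by more than half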;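 also: 0% = Smad3 plus labelled peptide maximal FRET and 100% = peptide-only background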
# * hit, by the source's call; / = not tested or not shown; ! = not active in a repeat; [ ] = another dose, or the depositor's remark. In the library only some 2.9% were active in any assay of this set; here they are far more common.
SMILES,ERb SRC1 inh,HePTP inhibitor,Candida biofilm,ERa coact inh,ERa coact pot,Smad3 FoxH1 inh
O=C(O)CCN1C(=O)/C(=C2\C(=O)N(Cc3ccccc3Cl)c3ccccc32)SC1=S,/,102*,/,/,/,/
COc1ccc(-c2nc3cc(NC(=O)c4ccc5c(c4)OCCO5)ccc3o2)cc1Cl,/,-2,/,/,/,/
COC(=O)c1ccc(NC(=O)CC2CCC2)cc1,/,4,/,/,/,/
CC1(C)Cc2c(sc3c2c2ncnn2c2nnc(SCC(=O)NCc4ccco4)n32)CO1,74*[fluorescence artefact?],-6,7,-2,116,11
CCOc1ccccc1NC(=O)CSc1ncnc2c1oc1ccccc12,41,-9,5,31,274*[fluorescence artefact?],5
O=C(O)c1cccc2c1NC(c1ccc(Cl)cc1)C1CC=CC21 (stereo not drawn),/,104*,/,/,/,/
Cc1cc(C(=O)CSc2nnc(-c3ccccc3F)o2)c(C)n1Cc1cccs1,20,1,5,6,309*,-1
COC(=O)c1cc2ccsc2n1CC(=O)Nc1ccc(N(C)C)cc1,28,-2,6,55*,32,7
CCCCNC(=O)C(Cc1ccccc1)NS(=O)(=O)c1ccc2c(c1)c(=O)n(C)c(=O)n2C (stereo not drawn),12,/,12,86*[fluorescence artefact?],122,-8
O=C1/C(=C\c2ccc(-c3ccccc3[N+](=O)[O-])o2)SC(=S)N1CCc1ccccc1,/,-11,/,/,/,/
Oc1ccc(N=Cc2ccc(-c3cccs3)s2)cc1,62*[fluorescence artefact?],-9,5,33,34,12
Nc1ccc(C(=O)Nc2nc3ccccc3s2)cc1,-3,1,8,-9,117,-7
O=C1CSC(=O)N1c1cccc(O)c1,/,9,/,/,/,/
C=CCn1c(SCC(=O)NCC2CCCO2)nc2scc(-c3ccco3)c2c1=O (stereo not drawn),13,3,0,19,81,5
CC(C)CC(C(=O)OCC(=O)Nc1ncc(Cl)cc1Cl)N1C(=O)c2ccccc2C1=O (stereo not drawn),28,/,4,11,107,-1
O=C(N/N=C/C(Br)=C/c1ccccc1)c1n[nH]c2c1CCC2,-15,/,-2,-27,110,9
N#C/C(=C\c1ccc(-c2ccccc2)o1)C(=O)Nc1ccc(C#N)cc1,/,5,/,/,/,/
Clc1ccc(-c2ccc(-c3nn4c(-c5ccco5)nnc4s3)o2)cc1,46,14,6,74*,123,9
CC(C)N(C(=O)c1ccc(C(N)=O)cc1)C(C)C,/,-17,/,/,/,/
COC(=O)c1ccc(Cn2nc(C)c(Br)c2C)cc1,66*[fluorescence artefact?],9,4,-5,102,2
CCOC(=O)C1=C(C)NC(=O)NC1c1ccc(F)cc1F (stereo not drawn),/,-28,/,/,/,/
CCn1c(SCC(=O)N2CCCc3ccccc32)nnc1-c1cccs1,-11,11,-2,-8,93,3
O=C(NCc1ccco1)c1ccc(Cn2c(=O)c3ccccc3n(Cc3ccc(Cl)cc3)c2=O)cc1,16,/,8,9,139,13
CN(C)c1ccc(NC(=O)Cn2cc3c(n2)CCCC3)cc1,95*[fluorescence artefact?],15,19,85*[fluorescence artefact?],16,-2
O=C1NC(Cc2c[nH]c3ccccc23)C(=O)N1CCOc1ccccc1 (stereo not drawn),-4,4,-3,-6,120,7
SMILES,ERb SRC1 inh,HePTP inhibitor,Candida biofilm,ERa coact inh,ERa coact pot,Smad3 FoxH1 inh
COc1ccc(Cl)cc1NC(=O)c1ocnc1C,62*,8,2,52*,55,2
CC(=O)c1cccc(NC(=O)Cc2cccs2)c1,73*[fluorescence artefact?],11,5,84*,29,9
C/C(N)=C(/C#N)C(=O)CSc1nnc(Nc2ccccc2C)s1,65*,/,-2,51*[fluorescence artefact?],42,-7
C/C(CC(=O)NCCc1ccccc1)=N\NC(=O)C12CC3CC(CC(C3)C1)C2,/,2,/,/,/,/
CCOC(=O)c1sc(C)c2c(=O)n(CC(=O)c3ccc(Br)cc3)nnc12,59*[fluorescence artefact?],4,1,-2,112,0
Cc1onc(-c2ccccc2)c1C(=O)Nc1sc2c(c1C(N)=O)CCCC2,/,1,/,/,/,/
COc1cccc(OCc2nnc(SCC(=O)NCc3ccco3)n2CCc2ccccc2)c1,44,11,9,57*,174,3
CC(Cc1ccc(O)c(O)c1)C(C)Cc1ccc(O)c(O)c1 (stereo not drawn),83*[fluorescence artefact?],-9,12,66*,40,4
Cc1ccc2c(c1NC(=O)c1ccc(-c3ccccc3)cc1)C(=O)c1ccccc1C2=O,/,2,/,/,/,/
O=S(=O)(Nc1ccc(O)c(-c2c(O)ccc3ccccc23)c1)c1ccccc1,/,-14,/,/,/,/
O=C(Nc1nnc(-c2ccco2)s1)C1CC1,18,8,5,0,94,4
CCN=C1SC(CC(=O)NC(C)C)C(=O)N1CC (stereo not drawn),-26,/,5,3,853*[fluorescence artefact?],-3

# Screening data deposited in PubChem by several laboratories.
